Bioassay records from PubChem.
This is a sample that favours compounds with a hit; in the whole collection about 3.2% have one here.
RGS12 GoLoco inh: blocks human Gai1 binding to RGS12 GoLoco peptide, red readout; P63096; Gai1:RGS12 GoLoco peptide FP, rhodamine, 10 min; Potency, µM (highest dose often 61.6 µM), for the others: top-dose activity, negative = inhibition, most hits filed as inhibitors; hit rate 0.44% among 230,000; AID 880; active = well fitted inhibition curve with a large enough effect, not every such curve was filed as active; inactive = no such curve, though single readings can be large or run the other way; note: nearly all actives have a fitted effect of over 30% in size
TexasRed fluor: alters Texas Red total fluorescence, flagging assay interference; hit rate 0.29% among 280,000; AID 1479; Potency, µM (highest dose often 106 µM), for inactives: at the top dose fluorescence change, negative = quenching; TRb/SRC2 Texas Red total fluorescence interference; active = well fitted curve in either direction with a large enough effect; inconclusive = small, poorly fitted or top-dose-only effect
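Human TRb ligand-binding domain at 0.6 uM with 20 nM Texas Red SRC2 peptide in Tris buffer containing 1 uM T3 and 5% DMSO, incubated with compound 5 h at ambient temperature. Total fluorescence (555/632 nm) calculated as parallel + 2 × perpendicular.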
TRb SRC2 PPI: inhibitors of human thyroid hormone receptor beta-SRC2 interaction. P10828. TRbeta-SRC2 peptide binding, fluorescence polarization; receptor liganded with 1 µM T3. Potency, µM (highest dose often 106 µM), without a hit: top-dose activity change, negative = inhibition, most hits filed as inhibitors. hit rate 0.065% among 280,000. AID 1469;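 note: plate controls were bound peptide for no effect and peptide without receptor for full effect; nearly all actives have a fitted effect of over 50% in size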
Target sequence (P10828 whole entry, looked up): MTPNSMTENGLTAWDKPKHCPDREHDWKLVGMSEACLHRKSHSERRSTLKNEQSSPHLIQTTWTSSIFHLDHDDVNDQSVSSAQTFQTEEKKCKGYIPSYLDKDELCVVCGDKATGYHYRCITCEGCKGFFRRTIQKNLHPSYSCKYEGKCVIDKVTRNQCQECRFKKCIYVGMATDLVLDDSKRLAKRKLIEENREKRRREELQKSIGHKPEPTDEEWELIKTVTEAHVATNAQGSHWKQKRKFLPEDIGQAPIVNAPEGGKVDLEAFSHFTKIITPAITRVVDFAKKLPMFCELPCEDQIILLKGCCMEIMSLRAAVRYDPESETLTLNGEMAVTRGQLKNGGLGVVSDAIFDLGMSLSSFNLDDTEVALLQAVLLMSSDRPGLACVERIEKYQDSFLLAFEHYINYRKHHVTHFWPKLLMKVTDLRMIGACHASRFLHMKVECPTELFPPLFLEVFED
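Fluorescence polarization of 20 nM Texas Red SRC2 peptide with 0.6 uM human TRb ligand-binding domain, in Tris buffer with 1uM T3 and 5% DMSO. Incubated 5 hr ambient; normalized to unbound and bound controls.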
Tau fluor counter: counter-screen for tau fibril formation inhibitors; tau K18 P301L Alexa594 fluorescence, heparin fibrillization; Potency, µM (series often up to 57.7 µM), for the others: at the highest dose activity change, negative = decrease; hit rate 0.93% among 280,000; AID 1463; note: nearly all actives have a fitted effect of over 55% in size
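Human tau K18 P301L (15 uM unlabeled, 0.24 uM Alexa 594-labeled) in 100 mM sodium acetate pH 7 with 20 uM heparin, 6 hr at 37 C. ThT 30 uM added, 1 hr ambient; Alexa 594 FP and total fluorescence read at 555/632 nm.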
Tau FP inhib: inhibitors of human tau fibril formation | hit rate 0.39% among 280,000 | K18 P301L tau heparin fibrillization, Alexa594 FP, 6 h | AID 1468 | P10636 | Potency, µM (titrated, usually from 57.7 µM), without a hit: at the highest dose activity, negative = inhibition, most hits filed as inhibitors; note: nearly all actives have a fitted effect of over 55% in size
Target sequence (P10636 561-689 P618L limits assumed): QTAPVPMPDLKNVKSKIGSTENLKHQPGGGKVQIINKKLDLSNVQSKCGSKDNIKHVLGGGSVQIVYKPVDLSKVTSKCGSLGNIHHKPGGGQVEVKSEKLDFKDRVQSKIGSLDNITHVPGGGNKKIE
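Human K18 P301L fragment (15 uM unlabeled plus 0.24 uM Alexa 594-labeled) in 100 mM sodium acetate pH 7 with compound, aggregation induced by 20 uM heparin for 6 hr at 37 C. ThT (30 uM) added for 1 hr, then Alexa 594 FP read.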
Tau fibril ThT: inhibitors of human tau fibril formation, thioflavin T binding | recombinant tau K18 P301L (four-repeat tau fragment), heparin-induced fibrillization, ThT fluorescence | P10636 | hit rate 2.1% among 270,000 | AID 1460 | Potency, µM (series often up to 57.4 µM), inactives show top-dose activity, negative = inhibition, usual class: inhibitors; note: nearly all actives have a fitted effect of over 55% in size
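Aggregation was driven by heparin (20 uM final) acting on recombinant tau […] bearing P301L in 100 mM sodium acetate pH 7; fibrils were detected with Thioflavin T.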
An asterisk follows results filed as active; ? = inconclusive; . = no result shown; [ ] = another dose, or the depositor's remark. Unless noted, calls come from the whole dose curve; as a rule, active = well fitted curve in the direction sought with a large enough effect; inconclusive = small, poorly fitted or top-dose-only effect, or another doubt; inactive = no such curve, though single readings can be large; an effect the other way counts as inactive or inconclusive. Unless noted, % is set by controls: 0 for no effect and ±100 for the full control effect; potency is the fitted concentration of half-maximal effect.

SMILES	RGS12 GoLoco inh	TexasRed fluor	TRb SRC2 PPI	Tau fluor counter	Tau FP inhib	Tau fibril ThT
O=C(O)c1ccc(C(=O)C(=O)c2ccccc2)cc1	13%	4%	4%	9%	3%	-3%
CN(C)c1ccc(N=C/C=C2/N(C)c3ccccc3C2(C)C)cc1	69%	10%	-9%	?	?	3.2µM*
O=C(Nc1cccc([N+](=O)[O-])c1)c1cccc(C(=O)Nc2cccc([N+](=O)[O-])c2)c1	13%	0%	0%	?	-7%	1%
CC[C@H](C)C(=O)O[C@H]1CCC=C2C=C[C@H](C)[C@H](CC[C@@H]3C[C@H](O)CC(=O)O3)C21 (some centres not stated)	7%	-4%	3%	-6%	4%	-1%
O=C(COC(=O)c1cc([N+](=O)[O-])ccc1NCCO)c1ccccc1	-2%	100µM*[quencher]	-7%	-3%	3%	3%
c1ccc(CNc2nc3c(-c4ccccc4)nnn3c3ccccc23)cc1	.	2%	-7%	-3%	-14%	3%
O=C(Nc1ccc(Cl)cc1)C(NS(=O)(=O)c1cccs1)c1ccccc1 (configuration not stated)	.	-3%	4%	?	-10%	0%
CCOc1ccc2c(c1)C(C)=CC(C)(C)N2C(=O)Nc1ccccc1	0%	-5%	?	?	?	28µM*
C/C(C/C(C)=C1/SC(=S)NC1=O)=C1\SC(=S)NC1=O	9%	-1%	6%	-25%	-1%	16µM*
CC1CCCC/C1=N\Nc1ccc(S(N)(=O)=O)cc1[N+](=O)[O-] (configuration not stated)	5%	-1%[53 µM]	-6%[53 µM]	-9%	11%	16µM*
CCOCCCNC(=O)/C(C#N)=C/c1cc(OC)c(O)c([N+](=O)[O-])c1	9%	-1%	-13%	-11%	10%	14µM*
Cc1oc(-c2ccccc2F)nc1CSCC(=O)NCCc1ccccc1	.	0.13µM*[quencher]	-28%	-18%	3%	?
COc1cccc(NC(=O)CCc2nc3c(C)nn(-c4ccc(C)cc4)c3n(C)c2=O)c1	.	0%	-6%	9%	-8%	6%
Cc1ccccc1NCC(=O)N=Nc1c(O)[nH]c2ccc([N+](=O)[O-])cc12	1%	-5%	7%	18µM*[quencher]	6%	?
COC(=O)Cn1c(=O)c2c(nc3n2CCN3c2cccc(C)c2)n(C)c1=O	.	6%	11%	-11%	-6%	?
Nc1n[nH]c(N)c1N=Nc1ccc2c(c1)OCO2	11%	-7%	4%	-30%	1%	14µM*
CCOc1ccc(NC(=O)Nc2ccc3c(c2)N(C)C(=O)CS3)cc1	27%	7%	-13%	?	12%	-11%
C=CCc1cccc(C2C(C)CCC3C(=O)N4C(CCC(C)C4c4cccc(CC=C)c4)C(=O)N32)c1 (configuration not stated)	.	-5%[11.2 µM]	-1%[11.2 µM]	-12%[11.6 µM]	5%[11.6 µM]	-13%[11.5 µM]
O=C(O)c1cc(=O)c2cc(Cl)ccc2[nH]1	.	2%	5%	.	.	.
CCCCN(CCCNC(=O)c1cc(Nc2ccc(OC)c(OC)c2)nc2ccccc12)Cc1ccccc1	.	0%	2%	13µM*[quencher]	15%	?
COc1ccc(OC2C(O)COC2/C=C/c2ccccc2)cc1 (configuration not stated)	.	-4%[11.2 µM]	1%[11.2 µM]	-13%[11.6 µM]	5%[11.6 µM]	-14%[11.5 µM]
O=C(NC1CCCC1)c1c[nH]c2ccc(S(=O)(=O)Nc3cccc(C(F)(F)F)c3)cc2c1=O	.	-1%	-7%	?	10µM*	11%
COc1ccc(NS(=O)(=O)c2cccc(C(=O)N/N=C/c3cn(-c4ccccc4)nc3-c3ccc(OC)cc3)c2)cc1	18%	-4%	-6%	?	32µM*	?
Cc1ccc(N2CSC3=C(C#N)C(c4cccs4)CC(=O)N3C2)cc1 (configuration not stated)	-14%	-2%	0%	-20%	?	?
O=C1NN(c2ccccc2)C(=O)/C1=C/c1ccc(Sc2ccc(Cl)cc2)o1	5%	-1%	2%	?	-17%	11µM*
SMILES	RGS12 GoLoco inh	TexasRed fluor	TRb SRC2 PPI	Tau fluor counter	Tau FP inhib	Tau fibril ThT
CCOc1ccc(-c2c(C)nn3c(C)c(C(=O)NCCc4ccc(Cl)cc4)cnc23)cc1OCC	.	-12%	1%	-24%	6%	?
CCOc1ccccc1CNC(=O)C1CCCN(c2ncnc3onc(-c4ccc(F)cc4)c23)C1 (configuration not stated)	.	-23%	4%	-20%	-9%	-10%
COc1ccc(OC)c(N2C(=O)C(Cl)=C(N3CCCCC3)C2=O)c1	4%	-5%	2%	?	16µM*	13µM*
O=C(Nc1cccc([N+](=O)[O-])c1)Nc1cccs1	4%	-2%	1%	20µM*[quencher]	10%	?
O=S(=O)(c1ccc(NC(=S)NCCC(c2ccccc2)c2ccccc2)cc1)N1CCOCC1	8%	-2%[53 µM]	7%[53 µM]	?	14µM*	10%
O=C(CSc1nnc(SCc2cccc3ccccc23)s1)N/N=C/c1c[nH]c2ccccc12	-2%	0%	4%	3.5µM*[quencher]	14%	-15%
N#CC1(C#N)CC(C=O)=C(N)C1(C#N)CC(=O)c1ccc(F)cc1 (configuration not stated)	132%	14%	-30%	?	?	14µM*
COC(=O)c1ccc(NC(=O)CN(C)S(=O)(=O)c2ccc(Br)s2)cc1	.	0%	8%	?	-15%	-11%
COc1cc(NC(=O)CCc2c(C)nn(-c3ccc4nncn4n3)c2C)cc(OC)c1OC	.	-1%	1%	2%	-1%	-1%
CCNc1ncc2nc(-c3ccc(OC)cc3)c(=O)n(CCc3ccccc3)c2n1	20%	.	.	.	.	.
Cc1c(O)ccc(-c2[nH]ncc2-c2nc3ccccc3s2)c1O	-9%	-1%	-1%	?	-3%	-18%
CCN(CCCNC(=O)c1cc2cc3cc(OC)ccc3nc2s1)c1cccc(C)c1	.	-1%	-1%	4µM*[quencher]	9%	?
COc1ccc(-n2ncc3c2ncn2nc(-c4ccc(OC)c(OC)c4)nc32)cc1	.	1%	-3%	1%	-1%	?
Clc1ccc2c(c1)c1cc(Cl)ccc1n2CN1CCOCC1	-5%	0%	-21%	?	13µM*	?
CC(CCC(=O)O)(c1cc(Br)c(O)c(Br)c1)c1cc(Br)c(O)c(Br)c1	-3%[14.2 µM]	.	.	.	.	.
